Screening results: PubChem, National Center for Advancing Translational Sciences (NCATS)
Most compounds without a hit are left out; they make up all but 1.9% or so of the library.
PTHR1 agonist = qHTS for PTHR1 Agonists: Primary Screen. Parathyroid hormone/parathyroid hormone-related peptide receptor (Homo sapiens), Q03431. HEK293 GP2 PTHR1 cells, GloSensor cAMP luminescence, 1 h. Potency, µM (highest dose often 115 µM), without a hit: top-dose activation, most hits filed as activators. 410,000 compounds, 0.075% hits. AID 743266, 2014; note: potency is the fitted concentration of half-maximal effect; nearly all actives have a fitted effect of over 55% in size
Target sequence (Q03431 whole entry, looked up): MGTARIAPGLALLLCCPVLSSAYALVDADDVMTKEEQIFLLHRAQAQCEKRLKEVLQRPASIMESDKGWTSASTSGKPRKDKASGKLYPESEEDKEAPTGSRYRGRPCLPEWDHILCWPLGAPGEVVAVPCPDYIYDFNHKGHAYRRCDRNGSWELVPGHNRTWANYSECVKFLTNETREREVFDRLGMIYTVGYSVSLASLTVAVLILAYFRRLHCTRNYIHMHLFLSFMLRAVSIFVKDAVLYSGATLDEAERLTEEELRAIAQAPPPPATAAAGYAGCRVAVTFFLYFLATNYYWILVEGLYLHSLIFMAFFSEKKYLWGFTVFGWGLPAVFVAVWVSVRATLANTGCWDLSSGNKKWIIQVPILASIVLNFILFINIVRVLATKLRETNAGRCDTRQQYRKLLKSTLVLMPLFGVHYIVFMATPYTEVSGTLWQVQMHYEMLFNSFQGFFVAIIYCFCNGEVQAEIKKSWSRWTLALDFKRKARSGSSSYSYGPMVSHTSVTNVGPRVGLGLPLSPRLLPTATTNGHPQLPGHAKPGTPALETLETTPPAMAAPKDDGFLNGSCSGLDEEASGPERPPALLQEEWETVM
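HEK-293-derived GP2 cells expressing PTHR1 and a GloSensor cAMP reporter, 3,000/well, plated overnight, given luciferin plus IBMX (each 0.5 mM as added) for 1 h at 37 °C, then compound for 1 h at 37 °C. Luminescence was read after 15 min at room temperature.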
Abeta rescue = qHTS for compounds that reverse cellular toxicity of Amyloid beta (A-beta) peptide in yeast: Primary Screen. yeast expressing A-beta42, growth rescue, OD600, 48 h; response scale: 0% DMSO, 100% iron-clioquinol control. Potency, µM (series often up to 46.1 µM), hits mostly activators. AID 1347071, 2019. 410,000 compounds, 0.063% hits; note: potency is the fitted concentration of half-maximal effect; nearly all actives have a fitted effect of over 55% in size
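Yeast growth medium received pinned compounds, then yeast cells expressing toxic A-beta were added; plates incubated at 30 C for 48 hr. Growth read as absorbance at 600 nm, normalized to DMSO and equimolar FeCl3 plus clioquinol controls.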
LDHA inh = qHTS assay for inhibitors of human lactate dehydrogenase | L-lactate dehydrogenase A chain (Homo sapiens), P00338 | purified LDHA, NADH/diaphorase-resazurin fluorescence; active compounds read low | activity change, % (values are at about 110 or 230 µM) | 480,000 compounds, 0.15% hits | AID 1347041, 2019; in the data active = activity change below about -30%; inconclusive = mostly about -25% to -30%;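 note: plate controls were DMSO wells for no effect and wells without enzyme for full effect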
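LDH5 2 nM; NADH 0.06 mM, pyruvate 0.2 mM; 200 mM Tris pH 7.4, EDTA, Tween-20; 5 min RT. Detection: diaphorase 0.133 mg/mL + resazurin 37 µM, fluorescence ex540/em590 at 0 and 20 min; normalized to enzyme-free and DMSO wells.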
TDP43 rescue = qHTS of TDP-43 Inhibitors | Potency, µM (doses to about 46.1 µM), for inactives: at the top dose growth rescue (activation), actives largely listed as activators | AID 652104, 2013 | TDP-43 expressing yeast growth rescue, BacTiter-Glo, 24 h | 410,000 compounds, 1.8% hits; note: potency is the fitted concentration of half-maximal effect; % of control where 0% means no effect; nearly all actives have a fitted effect of over 50% in size
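Cell-based yeast growth screen: TDP-43 expression induced in galactose, inoculum OD600=0.02 after raffinose pregrowth to mid-log. Read-out BacTiter-Glo luminescence at 24 hr, 30 deg C; inhibition of toxicity seen as signal increase.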
aSyn rescue = qHTS of alpha-syn Inhibitors; 370,000 compounds, 0.14% hits; Yeast expressing alpha-synuclein, growth rescue, BacTiter-Glo, 24 h; Potency, µM (series often up to 46.1 µM), without a hit: at the highest dose growth rescue (activation), usual class: activators; note: potency is the fitted concentration of half-maximal effect; % of control where 0% means no effect; nearly all actives have a fitted effect of over 65% in size
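Readout is rescue of growth in alpha-synuclein-expressing yeast, so inhibitors of toxicity appear as activators. Growth after 24 hr at 30 deg C in galactose medium is quantified by luminescence.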
FUS suppressor = qHTS for Suppressors of FUS Proteinopathy: Primary screen using FUS-linked yeast assay | 390,000 compounds, 0.24% hits | AID 1347120, 2019 | S. cerevisiae FUS-expressing, growth rescue, OD600, 24 h | Potency, µM (top dose mostly 76.6 µM), actives largely listed as activators;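 note: potency is the fitted concentration of half-maximal effect; plate controls were DMSO vehicle for no effect and reference control for full effect; nearly all actives have a fitted effect of over 55% in size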
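Absorbance at 600 nm, taken 24hr after compound addition, measured rescue of FUS-yeast growth at 30C. Induction used 2% galactose with seeding at OD 0.005. Controls: CP55940 from 92uM final, DMSO only.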
* = called active by the depositor; i = inactive; u = inconclusive; x = not tested or not shown; ! = not active in a repeat; [ ] = remark or other dose. Unless noted, calls come from the whole dose curve; as a rule, active = well fitted curve in the direction sought with a large enough effect; inconclusive = small, poorly fitted or top-dose-only effect, or another doubt; inactive = no such curve, though single readings can be large; an effect the other way counts as inactive or inconclusive.

SMILES	PTHR1 agonist	Abeta rescue	LDHA inh	TDP43 rescue	aSyn rescue	FUS suppressor
Cc1ccc(OCCn2nc(C(=O)O)c3ccccc3c2=O)cc1	x	x	11	x	x	x
O=C(NNC(=O)c1ccc2c(c1)CCCC2)c1cccnc1	x	x	0	x	x	x
Cc1ccc(S(=O)(=O)N2CCN(C(=O)COC(=O)c3ccccc3Cl)CC2)c(C)c1	-33%	i	-11	25µM*	24%	i
OC(c1cccc(Cl)c1)c1nc(-c2ccc(Cl)cc2)cs1 (stereo not given)	-21%	i	-10	-86%	-54%	i
CCCS(=O)(=O)c1nnnn1-c1cccc(OC)c1	-30%	i	-6	11µM*	-4%	i
CCOC(=O)c1ccc(-n2c(CCC(=O)O)ccc2-c2ccc(F)cc2)cc1	-21%	i	-2	13µM*	9%	i
COc1ccc(NS(=O)(=O)c2ccc3oc(SCC(=O)N4CCCCC4)nc3c2)cc1	x	x	-7	x	x	x
COc1ccc([C@H]2CC(=O)C=C(c3cccc(F)c3OC)C2)cc1	-21%	i	-18	22µM*	13%	i
O=C(Oc1ccc(C(=S)N2CCOCC2)cc1Cl)c1ccccc1F	-6%	i	-15	12%	-21%	i
CCOc1ccc(CCNC(=O)c2ccc3c(c2)N(Cc2ccccc2)C(=O)c2ccccc2S3=O)cc1OCC (stereo not given)	-9%	i	2	18%	x	25µM*
Oc1cccc(/C=C/c2ccc3cccc(O)c3n2)c1	-50%	u	14	13µM*	u	i
O=c1nc2c(O)cccn2c2c1c(=O)[nH]c1ccccc12	-10%	i	14	5%	-5%	i
CCOC(=O)c1c(C)c(C)n(Cc2cccc(OC)c2OC)c1C	-94%	i	0	1%	-14%	i
NC(=S)N/N=C\c1ccc(-c2cccc(Cl)c2Cl)o1	-20%	u	0	u	3%	i
O=C(N=c1ccn(-c2nc3ccccc3nc2NS(=O)(=O)c2ccc(Cl)cc2)cc1)c1cccs1	i	i	-3	-9%	2%	i
COc1ccc(C2=CC3=C(Br)C(=O)C(C)(OC(=O)c4ccc(Cl)nc4)C(=O)C3=CO2)cc1 (stereo not given)	u	i	11	14µM*	-15%	i
CC1(C(=O)Nc2cccc3c2CCCC3)CCN1C(=O)c1cccc(F)c1 (stereo not given)	-2%	i	-2	28µM*	9%	i
CCc1ccc(N2CC(c3nc4ccccc4n3Cc3ccccc3C)CC2=O)cc1 (stereo not given)	-9%	i	2	28µM*	x	u
Cn1cc(S(=O)(=O)N2CCC(C(=O)Nc3cccc(F)c3)CC2)cc1C(N)=O	x	x	-30*	x	x	x
CSc1ccc2c(c1)N(C(=O)COC(=O)c1ccc3c(c1)OCO3)c1ccccc1S2	x	x	4	x	x	x
CC(O)Cn1c(N2CCN(c3ccccc3)CC2)nc2c1c(=O)[nH]c(=O)n2C (stereo not given)	x	x	-9	x	x	x
COc1cc2oc3cc(C#Cc4ccc(N)cc4)ccc3c(=O)c2cc1OC	-43%	i	-12	-5%	-2%	u
O=C(O)CNS(=O)(=O)c1cccc(C(=O)/C=C/c2ccccc2Cl)c1	x	x	1	x	x	x
CC1CN(C(=O)c2ccccc2OCc2ccc(Cl)cc2Cl)CC(C)O1 (stereo not given)	-16%	i	-2	28µM*	9%	i
Cc1ccc(N(Cc2nc3nc(C)cc(=O)n3[nH]2)C(=O)c2ccccc2Cl)cc1	x	x	1	x	x	x
SMILES	PTHR1 agonist	Abeta rescue	LDHA inh	TDP43 rescue	aSyn rescue	FUS suppressor
CC(C)CC(=O)NC(=S)NNC(=O)c1ccc([N+](=O)[O-])cc1	-5%	u	4	18µM*	u	i
N#Cc1c(-c2cccc([N+](=O)[O-])c2)nc2n(c1=O)CCS2	i	u	-11	11µM*	2%	i
COc1ccc(Br)c(C(=O)OCC(=O)NC2CCCCCC2)c1	-31%	i	-3	22µM*	16%	i
CCN(CC)CCCNC(=O)c1cc2cc(Cl)ccc2[nH]1	x	x	3	x	x	x
O=c1c2ccccc2nnn1COc1cccc2ccccc12	-11%	i	4	13µM*	u	i
S=c1[nH]nc(CCc2ccccc2)n1Cc1ccccc1	-6%[57.5 µM]	i	-2	10%	8%	i
Cc1cccc(N2CCN(C(=O)CS(=O)(=O)Cc3nc(-c4ccccc4F)oc3C)CC2C)c1 (stereo not given)	-36%	i	1	19%	9%	32µM*
Cc1ccc(C)n1NC(=O)c1ccccc1	-21%	i	-6	-2%	-2%	20µM*
COC(=O)C(C)NC(=S)N1CCN(c2c(F)cc3c(=O)c(C(=O)O)cn(C4CC4)c3c2OC)CC1C (stereo not given)	-23%	i	4	u	7%	32µM*
Cc1ccccc1C(=O)Nc1nnc(-c2ccc(F)cc2)o1	-8%	22µM*	1	u	18µM*	i
Cc1ccc(N(CC(=O)N2CCN(c3ccc(F)cc3)CC2)S(=O)(=O)c2c(C)noc2C)cc1	-10%	u	-2	16µM*!	1%	i
COc1cc(C(=O)Nc2ccc(C(C)=O)cc2)c(Br)c(OC)c1OC	-20%	i	-10	5%	-10%	x
S=C(NCc1ccc(Cl)cc1)Nc1ccccc1	-5%	13µM*	0	u	9%	i
COc1ccccc1C1CCN(C(=O)c2cccc([N+](=O)[O-])c2)CC1	-17%	i	-6	16µM*	1%	i
CCOc1ccc2nc(N3CCN(C(=O)c4ccco4)CC3)sc2c1	i	i	-5	u	x	i
COC(=O)[C@]12C[C@H](CC(=O)NCc3cccc(C(F)(F)F)c3)C(=O)N(Cc3ccc(Cl)cc3Cl)C1=C[C@H](C(C)(C)C)O[C@@H]2C	x	x	x	x	x	13µM*
CCC(=O)Nc1nc2ccccc2n1CCN1CCOCC1	i	i	-3	-1%	3%	i
Cc1cc(C)nc(N(C#N)Cc2cccc(Cl)c2)n1	-18%	i	-4	u	13%	i
CCN(Cc1ccccc1)c1ccc(/C=C(\C#N)c2ccccn2)cc1	-22%	i	-3	-17%	4%	i
CCCC(C)NC(=O)Nc1cc(C(=O)NC)ccc1C (stereo not given)	x	x	1	x	x	x
CCN(C(=O)c1ccco1)c1nc(-c2ccccc2)cs1	x	x	-34*	x	x	x
